The values that follow come from PubChem BioAssay AID588342 (National Center for Advancing Translational Sciences (NCATS), 2011).

About 25,000 (6.9%) of roughly 360,000 compounds were called active. A call without a number means that no potency is given here. About 9% were inconclusive and are not listed. Calls follow the shape of the dose curve; as a rule, active = well fitted inhibition curve with a large enough effect; inconclusive = small, poorly fitted or top-dose-only effect; inactive = flat fitted curve, though single readings scatter. Many of the other results were omitted from the sample, so actives are more common in it than they were.
Potency is read from the fitted curve at half-maximal effect.

Luciferin 4-monooxygenase (Photinus pyralis), sequence (P08659 whole entry, looked up): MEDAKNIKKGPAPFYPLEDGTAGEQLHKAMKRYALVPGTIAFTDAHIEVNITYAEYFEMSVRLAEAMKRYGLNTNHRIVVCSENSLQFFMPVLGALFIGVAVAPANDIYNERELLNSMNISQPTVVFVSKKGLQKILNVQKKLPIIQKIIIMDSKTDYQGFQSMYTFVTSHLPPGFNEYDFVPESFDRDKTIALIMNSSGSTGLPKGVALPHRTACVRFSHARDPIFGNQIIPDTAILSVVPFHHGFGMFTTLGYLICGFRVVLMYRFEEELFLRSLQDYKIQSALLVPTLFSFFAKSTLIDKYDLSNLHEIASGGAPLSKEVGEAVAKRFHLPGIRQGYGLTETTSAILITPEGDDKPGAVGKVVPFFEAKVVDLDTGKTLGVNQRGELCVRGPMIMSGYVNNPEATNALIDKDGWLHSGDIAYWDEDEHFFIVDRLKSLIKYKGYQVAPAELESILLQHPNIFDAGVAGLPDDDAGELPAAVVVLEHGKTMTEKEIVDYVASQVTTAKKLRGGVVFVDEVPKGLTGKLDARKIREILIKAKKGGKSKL

The target of this assay is Luciferin 4-monooxygenase (Photinus pyralis) (UniProt P08659). Briefly: qHTS profiling assay for firefly luciferase inhibitor/activator using purifed enzyme and Km concentrations of substrates (counterscreen for miR-21 project). Also: nearly all actives have a fitted effect of over 55% in size. The note with it: purified FLuc, luminescence inhibition; series mostly up to 57.5 µM. In a few lines:
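Purified P. pyralis luciferase, 10 nM final, with Km-level 10 uM D-luciferin and 10 uM ATP in 50 mM Tris acetate pH 7.5, 10 mM Mg acetate, 0.01% Tween-20, 0.05% BSA; 6-point qHTS titration about 60 µM downward; luminescence read.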
For `CCC(=O)NC(=Nc1nc2ccccc2s1)NC(=O)CC`, the Potency was 3.79 µM (active). As to `COc1ccc2oc(=O)cc(-c3cc4ccccc4o3)c2c1`, the Potency result was “inactive”. `Cc1nn(-c2ccc(F)cc2)c(-n2cccc2)c1C(=O)N1CCN(c2ccccc2)CC1`: the Potency entry was “inactive”.

For `CC(=O)Nc1ccc(S(=O)(=O)N2CCn3cccc3C2C)cc1` (stereo not given), the Potency entry is “inactive”.

As to `CCN(CC)CCCNC(=O)c1cn(C)c2ccc(S(=O)(=O)N(C)C3CCCCC3)cc2c1=O`, the Potency entry was “inactive”. Consider `COc1ccc(/C=C2\SC(=N)N(c3ccc(F)cc3)C2=O)cc1`, for which the Potency entry was “inactive”.

Regarding `O=C(C1CC(=O)N(C2CCCC2)C1)N1CCN(c2cccc(C(F)(F)F)c2)CC1` (stereo not given), the Potency result was “inactive”.

On to `COc1ccc(/C=C2/SC(=O)N(CCCCCC(=O)Nc3ccccc3C(=O)O)C2=S)cc1`, for which the Potency is 16.9 µM (active). In the case of `Cc1ccc2c(CN3CCN(S(=O)(=O)c4ccccc4C(F)(F)F)CC3)cc(=O)oc2c1` it was “inactive”; in that of `Cc1ccc(-n2[nH]c(C)c(/C=N/NC(=O)c3cccc([N+](=O)[O-])c3)c2=O)cc1C`, 0.426 µM (active). Regarding `CCSc1nnc2c(n1)OC(c1ccc(OCC(=O)O)cc1)Nc1ccccc1-2` (stereo not given), the Potency result is “inactive”. `Cc1cccc(-n2ncc(C(=O)N3CCC(C)CC3)c2C2CCN(C(=O)OC(C)(C)C)CC2)c1`: the Potency entry is “inactive”.

In the case of `COc1ccc(CCNC(=O)c2ccc3c(c2)nc(C)n3-c2ccc(Br)cc2)cc1OC`, the Potency entry is “inactive”. Turning to `CCCOc1ccc(C2c3c(-c4ccccc4O)n[nH]c3C(=O)N2Cc2cccnc2)cc1` (stereo not given), the Potency entry is “inactive”. Regarding `Cc1cccc2c1-c1sc(C(=O)Nc3ccc(F)cc3F)cc1CO2`, the Potency result is “inactive”.

As for `Cc1c(C(=O)Nc2cccc(Cl)c2)oc2ccc(S(=O)(=O)N3CCOCC3)cc12`, the Potency entry was “inactive”.

Take `COc1cccc(CN(C)C(=O)CC23CC4CC(CC(C4)C2)C3)c1OC`: the Potency entry is “inactive”. For `CCC(=O)Nc1nc(C)c(C(=O)Nc2cccc(Cl)c2)s1`, the Potency result was “inactive”. For the compound `O=C(c1cc(-c2ccc(O)cc2)on1)N1CCCc2ccccc21`, the Potency is 16.9 µM (active). Consider `CCOc1ccc(Nc2ncnc3scc(-c4ccc(OC)cc4)c23)cc1`, for which the Potency result is “inactive”. In the case of `O=C(COC(=O)c1ncc(Cl)c(Cl)c1Cl)NCc1ccccc1`, the Potency entry was “inactive”.

Regarding `COc1ccc(-n2nnc(-c3nsc(NC(=O)c4ccc(C)c(C)c4)n3)c2C)cc1Cl`, the Potency result was “inactive”. Regarding `COc1ccc(-n2nc(C(=O)NCC(=O)N3CCN(c4ccccc4OC)CC3)c3ccccc3c2=O)c(OC)c1`, the Potency is 1.69 µM (active). Consider `Cc1cc(/C=C(/C#N)C(=O)Nc2ccc(Cl)cc2)c(C)n1-c1cccnc1`, for which the Potency entry was “inactive”. Then `O=C1N/C(=C/c2cccs2)C(=O)N1Cc1ccc(F)cc1`, with “inactive”; and `CCOc1ccc(NC(=O)CN(C)C(=O)CSc2ccccc2)cc1OCC`, with “inactive”. Take `CCCc1cc(C(=O)N2CCCC(CO)(CCCc3ccccc3)C2)n(C)n1` (stereo not given): the Potency entry is “inactive”.

Take `COc1cc2ccccc2cc1C(=O)Nc1ccncc1`: the Potency was 12 µM (active).

As for `C/C(N)=C(/C#N)C(=O)COC(=O)C1=NN(c2ccccc2)C(=O)CC1`, the Potency result is “inactive”. In the case of `CC(=O)Nc1ccc(NC(=S)NC(=O)/C=C/c2ccccc2)cc1`, the Potency result is “inactive”. In the case of `CC(=O)c1ccc(NC(=O)c2nc3nc(C)cc(C(F)F)n3n2)cc1` it was “inactive”; in that of `Cc1c(C)c2ccc(OCC(=O)N3CCC(C(=O)O)CC3)c(C)c2oc1=O`, 23.9 µM (active); in that of `O=C(C1CCC(Cn2c(=O)c3sccc3n(Cc3ccccc3F)c2=O)CC1)N1CCCCC1` (stereo not given), “inactive”. As to `CC1CCN(CC(=O)c2c[nH]c3ccccc23)CC1`, the Potency entry was “inactive”. In the case of `Cc1ccc(NC(=O)c2cccc(S(=O)(=O)N3CCCc4ccccc43)c2)nc1`, the Potency entry is “inactive”. Consider `COc1cc(SC)ccc1C(=O)Nc1nc(C)cs1`, for which the Potency is 0.0757 µM (active). As to `CCOCCOC(=O)C1=C(C)NC(=O)NC1c1ccc2c(c1)OCO2` (stereo not given), the Potency entry is “inactive”. In the case of `O=c1oc(/C=C/c2ccccc2)nc2ccccc12` it was “inactive”; in that of `O=S(=O)(NCCc1nnc2ccc(SCc3ccc(Cl)cc3Cl)nn12)c1ccccc1`, “inactive”. In the case of `O=c1[nH]c(CCl)nc2cc(-c3ccc(Cl)cc3)sc12` it was 0.107 µM (active). For `Cc1cccc(-c2nc(SCC(=O)Nc3cc(C)on3)c3c(=O)n(C)c(=O)n(C)c3n2)c1`, the Potency result is “inactive”.

With `Cc1ccccc1CNC(=O)c1ccc(NC(=O)N2CCCCc3ccccc32)cc1`, the Potency entry is “inactive”. In the case of `Cc1sc2ncnc(N3CCC(C(=O)Nc4ccc(F)cc4Cl)CC3)c2c1C`, the Potency result is “inactive”.

As to `COc1ccccc1N1CCN(/N=C/c2ccc(O)cc2O)CC1`, the Potency is 7.57 µM (active). Turning to `COc1cccc(NC(=O)Nc2nnc(N3CCCCC3C)s2)c1` (stereo not given), the Potency is 13.5 µM (active). Consider `COc1ccc(C(C(O)C(=O)c2c[nH]c3ccccc23)N2CCN(c3ccccc3)CC2)cc1` (stereo not given), for which the Potency entry was “inactive”.

As to `Cc1ccc(S(=O)(=O)NCCC(=O)NC2CCN(Cc3ccccc3)CC2)cc1`, the Potency result was “inactive”. Then `CCOC(=O)c1c(NC(=O)/C=C/c2ccc(OC)cc2)sc2c1CCC(C)C2` (stereo not given), with “inactive”; and `COc1ccc(-c2nnc(SCC(=O)c3cccs3)o2)c(OC)c1`, with 2.39 µM (active); and `COc1cccc(N(CC(=O)Nc2cccc(N(C)S(C)(=O)=O)c2)S(C)(=O)=O)c1`, with “inactive”. As for `Cc1cccc(-c2nc(CS(=O)CC(=O)NC(C)CCc3ccccc3)c(C)o2)c1` (stereo not given), the Potency entry was “inactive”.

As to `Clc1ccc(Nc2nc(-c3cccs3)cs2)nc1`, the Potency is 1.51 µM (active). In the case of `Cc1ccc(CNC(=O)CSC2=Nc3ccccc3C3=NC(C)C(=O)N23)cc1` (stereo not given) it was “inactive”; in that of `O=C(CCNC(=O)Cn1ccc2ccccc2c1=O)NCCC1=CCCCC1`, “inactive”. Take `COc1ccc(CC(=O)Nc2ccc(C(=O)NC(C)(C)C)cc2)cc1`: the Potency result was “inactive”.
